High-throughput results from PubChem.
PP1 inh: PP1-alpha phosphatase inhibitors, primary screen, counter-screen for PP5 inhibitor project, biochemical, fluorescence, OMFP substrate, single point. Serine/threonine-protein phosphatase PP1-alpha catalytic subunit (Homo sapiens), P62136. purified PP1alpha. inhibition, % at 6.7 µM. 320,000 tested, 0.9% active;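 active = inhibition above the mean inhibition of all tested compounds plus 3 SD, computed separately for each screening campaign, cut at about 15% in these data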
GASC-1 inh: inhibitors of GASC-1 histone demethylase, primary screen, biochemical, fluorescence, DELFIA europium | Lysine-specific demethylase 4C (Homo sapiens), Q9H3R0 | GST-JMJD2C(1-420) H3K9me3 demethylation | inhibition, % at 2.35 µM | 330,000 tested, 0.069% active | AID 2099, 2009;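 active = more than half of a compound's replicate wells show inhibition beyond 50%, single wells judged on their own value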;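 also: signal counts dimethyl H3K9 product captured on neutravidin plate; 0% = median of DMSO wells and 100% = 0.3 times that DMSO median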
PG9 Ab binder: binders of HIV-1 gp120 antibody PG9, primary screen, biochemical, TR-FRET | HIV-1 gp120 / PG9 antibody interaction | TR-FRET gp120-PG9 antibody binding | inhibition, % at 6.7 µM | 360,000 tested, 0.43% active | AID 624416, 2012; in the data active = inhibition above about 8.5%
proKLK7 act: proKLK7 zymogen activators, primary screen, biochemical, fluorescence intensity. purified proKLK7, EDANS-DABCYL substrate fluorescence; 100% is mature enzyme control, 0% vehicle. activation, % at 7 µM. AID 652039, 2013. Kallikrein-7 (Homo sapiens), P49862. 370,000 tested, 0.9% active;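 active = activation above the mean of all tested compounds plus 3 SD, computed per campaign excluding outliers beyond control limits, cut at about 13% in these data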
PP5 inh: PP5 phosphatase inhibitors, primary screen, biochemical, fluorescence; inhibition, % at 6.7 µM; Serine/threonine-protein phosphatase 5 (Homo sapiens), P53041; 320,000 tested, 0.18% active; AID 1987, 2009; purified PP5c, OMFP substrate fluorescence;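 active = inhibition above the campaign's mean inhibition across all tested compounds plus 3 SD, cut at about 9.5% in these data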;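 also: 0% = DMSO only and 100% = 100 µM cantharidin control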
Rev-erbA mod: modulators of Rev-erb alpha DNA binding, primary screen, biochemical, FITC-DNA, fluorescence polarization, uHTS; activity, % at 10 µM; 370,000 tested, 0.79% active; Rev-erbα–FITC-DNA binding, 90 min; Nuclear receptor subfamily 1 group D member 1 (Homo sapiens), P20393;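 active = activity above about 14%, limit read from the data; passing the limit was not always enough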;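 also: 0% = DMSO wells with 35 nM protein and 100% = DMSO wells with 750 nM protein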
Target sequence (P20393 whole entry, looked up): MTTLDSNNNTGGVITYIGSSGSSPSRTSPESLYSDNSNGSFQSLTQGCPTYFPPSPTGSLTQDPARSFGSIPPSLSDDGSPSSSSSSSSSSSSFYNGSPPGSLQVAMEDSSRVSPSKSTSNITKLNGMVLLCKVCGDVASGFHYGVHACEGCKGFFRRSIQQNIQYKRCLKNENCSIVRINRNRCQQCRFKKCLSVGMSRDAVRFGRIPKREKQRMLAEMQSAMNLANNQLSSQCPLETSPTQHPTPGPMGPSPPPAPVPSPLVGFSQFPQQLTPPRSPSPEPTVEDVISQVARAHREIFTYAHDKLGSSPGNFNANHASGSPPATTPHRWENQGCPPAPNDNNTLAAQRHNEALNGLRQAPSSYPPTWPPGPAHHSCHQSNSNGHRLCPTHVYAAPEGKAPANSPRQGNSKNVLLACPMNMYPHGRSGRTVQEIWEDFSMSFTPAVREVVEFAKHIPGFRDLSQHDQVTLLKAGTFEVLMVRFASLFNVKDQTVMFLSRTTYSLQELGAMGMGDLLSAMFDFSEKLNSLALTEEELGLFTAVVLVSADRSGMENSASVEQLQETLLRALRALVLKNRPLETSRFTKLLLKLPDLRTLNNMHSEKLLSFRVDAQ
Rev-erbA confirm: modulators of Rev-erb alpha DNA binding, confirmation, biochemical, FITC-DNA, fluorescence polarization, single point; shares compounds with Rev-erbA mod; 90 min; activation, % at 25 µM; 3,000 tested, 61% active; AID 1259319, 2017;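 active = activation at or above a set limit, or at least 3 SD above the negative control mean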;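 also: 0% = 35 nM protein with DMSO and 100% = 750 nM protein high control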
RORg counter: modulation of RORgamma DNA binding, dose response, counter-screen for Rev-erb alpha modulator project, biochemical, fluorescence polarization, FITC-DNA. shares compounds with Rev-erbA mod. purified RORgamma protein-FITC-DNA binding. IC50, µM. 910 tested, 8% active. AID 1259320, 2017;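 active = Compounds whose fitted half-maximal concentration for disrupting protein-DNA binding is below 10 micromolar; the record names Rev-erb in its text, so the target is in doubt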
An asterisk follows results filed as active. Most compounds without a hit are left out; they make up all but 2.8% or so of the library.

Results for COc1cc(NC(=O)c2ccc(-c3ccc(F)c(F)c3)c3ccoc23)cc(OC)c1OC ?
PG9 Ab binder: -0.7; proKLK7 act: 0.3; Rev-erbA mod: 17.7*; Rev-erbA confirm: -0.5

How did COc1ccccc1-c1nc(SCC(=O)Nc2cc(C)on2)c2c(=O)n(C)c(=O)n(C)c2n1 do in these assays?
PP1 inh: -4.9; GASC-1 inh: 5.6; PG9 Ab binder: -0.4; proKLK7 act: -0.3; PP5 inh: -0.2; Rev-erbA mod: 71.7*; Rev-erbA confirm: 60.1*; RORg counter: inactive

How did COc1ccc(NC(=O)c2cc3nc(-c4ccccc4)cc(-c4ccccc4)n3n2)c(OC)c1 do in these assays?
PP1 inh: 1.7; GASC-1 inh: -28.6; PG9 Ab binder: 2.7; proKLK7 act: -0.8; PP5 inh: 3.1; Rev-erbA mod: 21.2*; Rev-erbA confirm: 13.8

How did O=S(=O)(NCc1ccc(Cl)c(Cl)c1)c1cc(Cl)ccc1N1CC[C@@H](O)C1 do in these assays?
PG9 Ab binder: 1.1; proKLK7 act: -0.6; Rev-erbA mod: 10.5

Results for CCN(CC)C(=O)CC[C@H]1CC[C@]2(CCCN(Cc3nccn3C)C2)O1 ?
proKLK7 act: 0.1; Rev-erbA mod: 1.4

Results for COc1cc2cc(C(=O)N3CCc4ccccc4C3)[nH]c2cc1OC ?
PP1 inh: 0.1; GASC-1 inh: 9.2; PG9 Ab binder: 0.5; proKLK7 act: -0.3; PP5 inh: 0.7; Rev-erbA mod: 28.1*; Rev-erbA confirm: 11.1

Results for CCOC(=O)N(C)[C@H]1C[C@H]2c3cc(-c4ccccc4C)ccc3CCN2C[C@H]1[C@H](C)O ?
PG9 Ab binder: 1.9; proKLK7 act: 0.4; Rev-erbA mod: -3.9

What do the screens show for `CCOC(=O)CC1C(=O)NCCN1C(=O)c1cc2c(=O)n3ccccc3nc2s1` (centres undefined)?
PP1 inh: 2.6; GASC-1 inh: 2.2; PP5 inh: 3.0

What do the screens show for `Cc1sc2nc(N3CCOCC3)[nH]c(=O)c2c1-c1ccccc1`?
PP1 inh: -3.3; GASC-1 inh: 2.3; PG9 Ab binder: 2.6; proKLK7 act: -0.1; PP5 inh: 0.9; Rev-erbA mod: 93.8*; Rev-erbA confirm: 128.3*; RORg counter: >40

Results for CC(C)(C)c1nc(SCC(=O)Nc2ccc(N3CCOCC3)cc2)c2ccccc2n1 ?
PP1 inh: 5.5; GASC-1 inh: 10.4; PG9 Ab binder: 3.5; proKLK7 act: -1.6; PP5 inh: 2.9; Rev-erbA mod: 53.4*; Rev-erbA confirm: 17.0*

What do the screens show for `CCN(CC)S(=O)(=O)c1ccc(F)cc1`?
PP1 inh: 0.1; GASC-1 inh: -5.7; PG9 Ab binder: 2.1; proKLK7 act: -0.1; PP5 inh: -0.7; Rev-erbA mod: 36.6*; Rev-erbA confirm: 6.0

What do the screens show for `O=C(O)c1cc(-c2ccc(/C=C3/SC(=S)N(Cc4ccccc4)C3=O)o2)ccc1Cl`?
PG9 Ab binder: -3.5; proKLK7 act: -0.5; Rev-erbA mod: 21.5*; Rev-erbA confirm: 18.0

How did CCn1c(SCC(=O)c2c[nH]c3ccccc23)nnc1-c1cccs1 do in these assays?
PP1 inh: -1.0; GASC-1 inh: -5.8; PG9 Ab binder: 3.8; proKLK7 act: 2.0; PP5 inh: 1.6; Rev-erbA mod: 101.6*; Rev-erbA confirm: 112.5*; RORg counter: >40

How did COc1ccc(C(=O)Nc2ccccc2C(=O)Nc2ccccc2)cc1 do in these assays?
PG9 Ab binder: -0.6; proKLK7 act: 0.0; Rev-erbA mod: 67.6*; Rev-erbA confirm: 45.4*; RORg counter: >40

Results for NS(=O)(=O)c1ccc(CNC(=O)c2cc(-c3cccnc3)nc3ccc(Br)cc23)cc1 ?
PP1 inh: -2.4; GASC-1 inh: -3.1; PG9 Ab binder: 8.0; proKLK7 act: 0.0; PP5 inh: -2.4; Rev-erbA mod: 42.8*; Rev-erbA confirm: 31.2*; RORg counter: 1.26*

Results for O=C(O)COc1ccccc1C=NNC(=O)Cc1cc(=O)[nH][nH]1 ?
proKLK7 act: -0.2; Rev-erbA mod: -5.4

Results for CCOc1ccc(C(=O)NCCO)cc1 ?
PP1 inh: -3.9; GASC-1 inh: 1.1; PG9 Ab binder: -0.4; proKLK7 act: -1.1; PP5 inh: -2.1; Rev-erbA mod: -2.5

How did CCOC(=O)c1c(-c2ccc(C)c(C)c2)csc1NC(=O)C1CC=CCC1C(=O)O (centres undefined) do in these assays?
PP1 inh: 10.2; GASC-1 inh: -1.2; PG9 Ab binder: 1.5; proKLK7 act: -0.6; PP5 inh: 4.9; Rev-erbA mod: -1.2

Results for C#CCn1c(=NC(=O)CN2C(=O)CCC2=O)sc2cc(S(N)(=O)=O)ccc21 ?
PP1 inh: -3.1; GASC-1 inh: 4.4; PG9 Ab binder: -0.3; proKLK7 act: 0.0; PP5 inh: 1.5; Rev-erbA mod: -6.9

What do the screens show for `CCOC(=O)CN1C(=O)[C@]2(OCCC=C[C@H]2C)c2ccccc21`?
PG9 Ab binder: 0.1; proKLK7 act: -0.1; Rev-erbA mod: -4.3

How did CCOC(=O)c1c(-c2ccccc2)oc2ccc(OC(C)=O)cc12 do in these assays?
PP1 inh: 0.6; GASC-1 inh: -18.0; PG9 Ab binder: -2.5; proKLK7 act: -5.2; PP5 inh: 0.9; Rev-erbA mod: -3.6

How did COc1ccc(C2CC(=O)CC(=O)C2n2cncn2)cc1 (centres undefined) do in these assays?
PP1 inh: -1.9; GASC-1 inh: 10.6; PG9 Ab binder: 0.6; proKLK7 act: 0.3; PP5 inh: 1.4; Rev-erbA mod: -0.3

Results for Cc1ccccc1OCC(=O)Nc1cccc2nsnc12 ?
PP1 inh: -1.0; GASC-1 inh: 3.9; PG9 Ab binder: 1.6; proKLK7 act: -2.9; PP5 inh: -0.6; Rev-erbA mod: 105.0*; Rev-erbA confirm: 54.6*; RORg counter: inactive
